According to PubChem BioAssay (NCI):
Compounds without any hit were thinned out: in the full panel of roughly 83,000, 20% have a hit.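 Values shown are percent growth following 48 h exposure of cells in 96-well plates to a single concentration of compound; below 10 was considered active.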 Calls of active or inactive are those of the source.

What was measured:
Assay in all cases: NCI-60 one-dose screen, 48 h (100 = growth as untreated, 0 = no growth, -100 = all killed)
Settings in all cases: 10 µM unless noted
[1] = system: NCI-H23 lung
[2] = system: NCI-H226 lung
[3] = system: NCI-H322M lung
[4] = system: HOP-62 NSCLC
[5] = system: NCI-H460 lung
[6] = system: NCI-H522 lung
[7] = system: A549/ATCC NSCLC
[8] = system: 786-0 renal
[9] = system: COLO 205 colon
[10] = system: DU-145 prostate
[11] = system: MALME-3M melanoma
[12] = system: MDA-MB-231 breast
[13] = system: RXF 393 renal
[14] = system: SF-268 CNS
[15] = system: SF-295 CNS
[16] = system: SF-539 CNS
[17] = system: UACC-257 melanoma
[18] = system: M14 melanoma
[19] = system: HCT-15 colon
[20] = system: K-562 leukemia

Measured: growth

Cc1cc([N+](=O)[O-])c(C)cc1C(=O)O
inactive: [1] 104% | [2] 99.8% | [3] 92.7% | [4] 103% | [5] 111% | [6] 96.1% | [7] 108% | [8] 97% | [9] 108% | [10] 109% | [11] 102% | [12] 110% | [13] 112% | [14] 99.8% | [15] 96.9% | [16] 98.5% | [17] 105% | [18] 100% | [19] 97.3%

COc1cc(/C=C2\COc3ccc(O)cc3C2=O)cc(OC)c1
active: [20] 5.63%
inactive: [1] 93.8% | [2] 94.9% | [3] 90.8% | [4] 86% | [5] 82.4% | [6] 32.3% | [7] 92.3% | [8] 87.6% | [9] 81.6% | [10] 72% | [11] 70.3% | [12] 77% | [14] 85.2% | [15] 93.4% | [16] 80.7% | [17] 82.1% | [19] 37.9%

CCCCCCCCCCCCCCCCN=C(CC(=O)O)C(=O)O
inactive: [1] 103% | [2] 99.4% | [3] 91.7% | [4] 106% | [5] 82.7% | [6] 87.5% | [7] 96.1% | [8] 95.4% | [9] 97.9% | [10] 78.8% | [20] 80.6% | [11] 111% | [13] 101% | [14] 103% | [15] 103% | [16] 125% | [17] 114% | [18] 95.8% | [19] 102%

COc1ccc(-c2cc(Cc3cccs3)c(=O)n(Cn3cncn3)n2)cc1
inactive: [1] 102% | [2] 96.3% | [3] 100% | [4] 110% | [5] 112% | [6] 91.6% | [7] 97.3% | [8] 104% | [9] 117% | [10] 124% | [20] 98.3% | [12] 87.5% | [13] 110% | [14] 110% | [15] 98.9% | [16] 101% | [17] 105% | [18] 107% | [19] 101%

COc1ccc(/C=N\Nc2ccc([N+](=O)[O-])cn2)cc1OC
inactive: [1] 88.4% | [2] 34.7% | [3] 10.8% | [4] 25.4% | [6] 47.9% | [7] 30.3% | [8] 10.2% | [9] 67.5% | [10] 73.7% | [20] 93.7% | [13] 51.6% | [14] 73.3% | [15] 35.4% | [16] 32.1% | [17] 67.6% | [18] 110% | [19] 95.8%
active: [5] 1.43% | [12] -0.447%

N#Cc1c2ccccc2c2n1-c1ccccc1OC(c1ccccc1)C2=O (stereo not drawn)
active: [6] -43.7%
inactive: [1] 22.6% | [2] 21.2% | [3] 81.5% | [4] 32.6% | [5] 31.8% | [7] 10.4% | [8] 31.7% | [9] 63.9% | [10] 56.7% | [20] 13% | [12] 22.3% | [14] 30.1% | [15] 16.3% | [16] 77.2% | [17] 53.3% | [18] 41.4% | [19] 13.8%

CCC1(c2ccccc2)Oc2ccccc2-n2c(C#N)c3ccccc3c2C1=O (stereo not drawn)
inactive: [1] 97.2% | [2] 110% | [3] 90.3% | [4] 93.6% | [5] 105% | [6] 77.5% | [7] 93.6% | [8] 93.9% | [9] 106% | [10] 114% | [20] 86.7% | [12] 98.5% | [14] 101% | [15] 93.3% | [16] 105% | [17] 90.5% | [18] 94.3% | [19] 94%

c1cncc(CNc2ccccc2-c2nnc(Nc3ccc4c(c3)OCO4)o2)c1
active: [2] -14% | [5] 9.93% | [6] 3.02% | [9] -39.8% | [10] 1.3% | [13] -2.33% | [15] 5.25% | [16] 0.107% | [18] 9.13%
inactive: [1] 18% | [3] 46.6% | [4] 27.2% | [7] 20% | [8] 37% | [11] 32.1% | [12] 16.3% | [14] 33.5% | [17] 56.2% | [19] 10.2%

COC(=O)CCC1=C(CC(=O)OC)C(C)=N/C1=C\c1[nH]c(-c2ccc[nH]2)cc1OC
active: [6] -7% | [20] -3.71% | [12] -12.2% | [19] 8.89%
inactive: [1] 49.4% | [2] 54.5% | [3] 53.3% | [4] 46.1% | [5] 19.1% | [7] 18% | [8] 50.2% | [9] 30.5% | [10] 36.9% | [13] 52.8% | [14] 44.8% | [15] 39.3% | [16] 38.8% | [17] 32.5% | [18] 17.2%
